Results as given in PubChem BioAssay (Tox21).
Results filed as inconclusive are left out. A call without a number means that no potency is given here. Values without a mark were called inactive. Activity calls are given as the source filed them. Unless noted, calls come from the whole dose curve; as a rule, active = well fitted curve in the direction sought with a large enough effect in the repeat runs; inconclusive = weak or mixed curves; inactive = no such curve, though single readings can be large; an effect the other way counts as inactive or inconclusive.

What was measured:
[1] = qHTS assay to identify small molecule agonists of the vitamin D receptor (VDR) signaling pathway - cell viability counter screen (AID 743224); note: nearly all actives have a fitted effect of over 50% in size; note: potency is the fitted concentration of half-maximal effect
Method in brief: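 VDR-bla cells, 4 h after plating, exposed to compounds for 16 h at 37C; viability then read in the same wells as CellTiter-Glo luminescence after 30 min at room temperature, following the bla FRET read.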

[2] = qHTS assay to identify small molecule antagonists of the vitamin D receptor (VDR) signaling pathway - cell viability counter screen (AID 743225); note: nearly all actives have a fitted effect of over 50% in size
Method in brief: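 Luminescent cell viability (CellTiter-Glo) in VDR-bla HEK 293T cells after 16 h compound exposure at 37C in the presence of 3 nM final 1-alpha,25-dihydroxy vitamin D3.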

[3] = qHTS assay to identify small molecule agonists of the NFkB signaling pathway (AID 1159509; active = well fitted curve in the direction sought with a large enough effect in the signal ratio in the repeat runs, not every such curve was filed as active; the % refers to the signal ratio)
Method in brief: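 ME-180 NFkB-bla, 2,000 cells/well, overnight plating; cpd pinned in DMSO, 5 h 37 C; B/G FRET substrate 1.5 h RT; ex 405, em 460/530 nm.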

[4] = qHTS assay to identify small molecule agonists of the NFkB signaling pathway - cell viability counter screen (AID 1159515; calls by dose curve; note: nearly all actives have a fitted effect of over 55% in size; note: potency is the fitted concentration of half-maximal effect)
Method in brief: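 NFkB-bla ME-180 cells, 2,000/well, plated overnight at 37 C; compound added for 5 hr at 37 C. Viability read in the same wells as the bla reporter, by CellTiter-Glo luminescence after 30 min at room temperature.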

[5] = qHTS assay to identify small molecule antagonists of the retinoid-related orphan receptor gamma (ROR-gamma) signaling pathway - cell viability counter screen (AID 1159520); note: nearly all actives have a fitted effect of over 50% in size; note: potency is the fitted concentration of half-maximal effect
Method in brief: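 Tet-on ROR gamma CHO cells (1,000/well) were plated 4 hr, given compounds in DMSO for 2 hr at 37 C, then induced with 1 uM final doxycycline for 16 hr. Viability was read as ATP by CellTiter-Glo luminescence after 30 min.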

[6] = molecular target: Nuclear receptor ROR-gamma (Homo sapiens) (UniProt P51449); test: qHTS assay to identify small molecule antagonists of the retinoid-related orphan receptor gamma (ROR-gamma) signaling pathway (AID 1159521; note: nearly all actives have a fitted effect of over 50% in size; note: potency is the fitted concentration of half-maximal effect)
Method in brief: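 CHO cells expressing RORγ under a TET-on promoter, luciferase under RORE control. Dox 1 uM final, 16 h; compounds added 2 h prior. Luminescence decrease measured.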

[7] = qHTS assay to identify small molecule agonists of the AP-1 signaling pathway - cell viability counter screen (AID 1159525; calls by dose curve; note: nearly all actives have a fitted effect of over 55% in size; note: potency is the fitted concentration of half-maximal effect)
Method in brief: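 ME-180 AP-1-bla, 2500 cells/well, Opti-MEM + 0.5% dialyzed FBS; overnight 37 °C; cpd 15-pt titration, 5 h 37 °C; CellTiter-Glo 30 min RT; luminescence read; normalised to TOAB and DMSO controls.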

[8] = molecular target: Retinoic acid receptor RXR-alpha (Homo sapiens) (UniProt P19793); test: qHTS assay to identify small molecule agonists of the RXR signaling pathway (AID 1159527; calls by dose curve; note: nearly all actives have a fitted effect of over 35% in size)
Method in brief: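 Beta-lactamase reporter assay, agonist format. Engineered HEK 293T line, charcoal-stripped FBS at 2%, overnight (16 hr) exposure, fluorescence at 460 and 530 nm after 405 nm excitation.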

[9] = qHTS assay to identify small molecule agonists of the RXR signaling pathway - cell viability counter screen (AID 1159529); note: nearly all actives have a fitted effect of over 50% in size; note: potency is the fitted concentration of half-maximal effect
Method in brief: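 Same-well viability check after the LiveBLAzer FRET read: CellTiter-Glo added, luminescence measured after 30 min at room temperature. Reporter HEK 293T cells had been treated with compounds for 16 hr following a 5 hr preincubation.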

[10] = qHTS assay to identify small molecule antagonists of the retinoid acid receptor (RAR) signaling pathway - cell viability counter screen (AID 1159551); note: nearly all actives have a fitted effect of over 35% in size; note: potency is the fitted concentration of half-maximal effect
Method in brief: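 C3RL4 RARE-luciferase cells, 1,000/well, incubated overnight, then dosed with compound plus 1 uM retinol (final). After 6 hr at 37 C, viability read by CellTiter-Glo ATP luminescence following 30 min at room temperature.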

[11] = qHTS assay to identify small molecule antagonists of the retinoic acid receptor (RAR) signaling pathway (AID 1159552; note: nearly all actives have a fitted effect of over 50% in size)
Method in brief: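 Readout: luciferase luminescence, 30 min post-reagent at RT. Setup: C3RL4 RARE reporter cells, compounds plus retinol 1 uM final, 6 hr incubation at 37 C and 5% CO2.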

[12] = qHTS assay to identify small molecule agonists of the retinoic acid receptor (RAR) signaling pathway (AID 1159553); conditions: C3RL4 RARE luciferase reporter, agonist, 6 h; activation: at 73.3 µM (top of the series); note: potency is the fitted concentration of half-maximal effect
Method in brief: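 C3RL4 RARE-luciferase cells were seeded at 1,000/well and grown overnight at 37 C, then exposed to compounds for 6 hr at 37 C, 5% CO2. Luciferase reagent was added and luminescence was read after 30 min at room temperature.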

[13] = qHTS assay to identify small molecule agonists of the AP-1 signaling pathway (AID 1159526; calls by dose curve)
[14] = qHTS assay to identify small molecule antagonists of the estrogen related receptor (ERR) signaling pathway (AID 1224819)
Method in brief: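 ERR reporter cell line (NTP) plated at 2,000 cells/well, settled 6 h at 37C/5% CO2, then exposed to LOPAC compounds for 18 h at 37C. One-Glo luciferase luminescence read after 30 min at room temperature.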

[15] = qHTS assay to identify small molecule agonists of the estrogen related receptor (ERR) signaling pathway (AID 1224820)
Method in brief: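 Cells: ERR line from NTP, 2,000/well. Pre-incubation 6 h, 37 C/5% CO2. Compound (DMSO) pin transfer, 18 h 37 C. One-Glo, 30 min RT, luminescence.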

[16] = system: estrogen-related receptor alpha (ERRalpha) with PGC-1alpha coactivator, human; test: qHTS assay to identify small molecule antagonists of the estrogen related receptor signaling pathway with the pleiotropic PPARgamma coactivator (PGC) (AID 1224821; calls by dose curve)
Method in brief: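 Luminescent read-out (One-Glo, 30 min at room temperature) following 18 h treatment of PGC/ERR cells at 37 C with compounds delivered in DMSO. Cells had settled 6 h at 37 C/5% CO2 before dosing.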

[17] = qHTS assay to identify small molecule antagonists of the estrogen related receptor signaling pathway with the pleiotropic PPARgamma coactivator (PGC) cell viability counter screen (AID 1224822;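 note: viability read after 17.5 h compound exposure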)
Method in brief: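 PGC/ERR cells rested 6 h, then compound-treated 17.5 h at 37 C. CellTiter-Fluor added for 30 min at 37 C, viability measured by fluorescence intensity.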

[18] = qHTS assay to identify small molecule agonists of the estrogen related receptor signaling pathway with the pleiotropic PPARgamma coactivator (PGC) (AID 1224823)
Method in brief: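 Steps: plate PGC/ERR cells at 2,000 cells/well; incubate 6 h, 37 C/5% CO2; pin-transfer compounds (DMSO); incubate 18 h, 37 C; add One-Glo; 30 min RT; read luminescence.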

Sequence of Retinoic acid receptor RXR-alpha (Homo sapiens) (P19793 whole entry, looked up): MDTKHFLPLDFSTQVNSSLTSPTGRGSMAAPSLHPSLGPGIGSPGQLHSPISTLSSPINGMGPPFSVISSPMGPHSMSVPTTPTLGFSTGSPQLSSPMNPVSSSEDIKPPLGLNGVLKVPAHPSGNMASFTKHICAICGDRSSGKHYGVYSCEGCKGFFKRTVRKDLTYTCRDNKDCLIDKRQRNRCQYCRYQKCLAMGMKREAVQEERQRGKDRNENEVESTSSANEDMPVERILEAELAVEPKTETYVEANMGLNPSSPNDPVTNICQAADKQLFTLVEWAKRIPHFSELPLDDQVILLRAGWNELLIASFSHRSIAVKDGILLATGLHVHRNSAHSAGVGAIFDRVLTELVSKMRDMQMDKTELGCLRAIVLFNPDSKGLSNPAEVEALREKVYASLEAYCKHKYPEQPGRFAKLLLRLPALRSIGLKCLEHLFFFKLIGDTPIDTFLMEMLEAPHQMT

CC(=O)[C@H]1[C@H](C#N)C[C@H]2[C@@H]3CC=C4C[C@@H](O)CC[C@]4(C)[C@H]3CC[C@@]21C
Potency [1]: inactive | Potency [2]: inactive | Potency [3]: inactive | Potency [4]: inactive | Potency [5]: inactive | Potency [6]: inactive | Potency [7]: inactive | Potency [8]: inactive | Potency [9]: inactive | Potency [10]: inactive | Potency [11]: inactive

CCOC(=O)c1ccccc1C(=C1C=C(Br)C(=O)C(Br)=C1)c1cc(Br)c(O)c(Br)c1
Potency [1]: inactive | Potency [3]: inactive | Potency [4]: inactive | Potency [5]: 51.3 µM (active) | Potency [6]: 22.9 µM (active) | Potency [7]: inactive | Potency [9]: inactive | Potency [10]: inactive | Potency [11]: inactive | Potency [12]: inactive

Clc1cc(Cl)nc(Cl)n1
Potency [1]: inactive | Potency [3]: inactive | Potency [4]: inactive | Potency [5]: inactive | Potency [6]: inactive | Potency [13]: inactive | Potency [8]: inactive | Potency [9]: inactive | Potency [10]: inactive | Potency [11]: inactive | Potency [12]: inactive

Cc1ccc(CO)cc1
Potency [1]: inactive | Potency [2]: inactive | Potency [3]: inactive | Potency [4]: inactive | Potency [5]: inactive | Potency [6]: inactive | Potency [7]: inactive | Potency [13]: inactive | Potency [9]: inactive | Potency [10]: inactive | Potency [11]: inactive | Potency [12]: inactive

O=C1c2ccccc2C(=O)C1(O)O
Potency [1]: inactive | Potency [2]: inactive | Potency [3]: inactive | Potency [4]: inactive | Potency [5]: 61.4 µM (active) | Potency [7]: inactive | Potency [8]: inactive | Potency [11]: inactive

O=C1CCCCCCCCCCOCCCCO1
Potency [3]: inactive | Potency [4]: inactive | Potency [5]: inactive | Potency [6]: inactive | Potency [7]: inactive | Potency [8]: inactive | Potency [10]: inactive | Potency [11]: inactive | Potency [12]: inactive

COC(=O)C1=C(C)NC(C)=C(C(=O)O[C@@H]2CCCN(Cc3ccccc3)C2)[C@@H]1c1cccc([N+](=O)[O-])c1
Potency [1]: inactive | Potency [2]: inactive | Potency [3]: inactive | Potency [4]: inactive | Potency [5]: inactive | Potency [7]: inactive | Potency [13]: inactive | Potency [9]: inactive | Potency [10]: inactive

CCOC(=O)c1ccc(OCCN2C[C@H](O)[C@@H](O)[C@H](O)[C@H]2CO)cc1
Potency [2]: inactive | Potency [3]: inactive | Potency [4]: inactive | Potency [5]: inactive | Potency [6]: inactive | Potency [13]: inactive | Potency [8]: inactive | Potency [9]: inactive | Potency [10]: inactive

CC1(C)[C@H](C(=O)O)N2C(=O)C[C@H]2S1(=O)=O
Potency [3]: inactive | Potency [4]: inactive | Potency [5]: inactive | Potency [6]: inactive | Potency [9]: inactive | Potency [10]: inactive | Potency [11]: inactive | Potency [12]: inactive

O=[N+]([O-])c1ccc(Nc2ccc(Nc3ccccc3)c(S(=O)(=O)O)c2)c([N+](=O)[O-])c1
Potency [1]: inactive | Potency [2]: inactive | Potency [3]: inactive | Potency [4]: inactive | Potency [5]: inactive | Potency [6]: inactive | Potency [8]: inactive | Potency [9]: inactive | Potency [10]: inactive

Nc1ccc(N=Nc2ccccc2)c(N)c1
Potency [2]: inactive | Potency [3]: inactive | Potency [4]: inactive | Potency [6]: inactive | Potency [7]: inactive | Potency [10]: inactive | Potency [11]: inactive | Potency [12]: 0.238 µM (active)

COC(=O)CS
Potency [1]: inactive | Potency [2]: inactive | Potency [3]: inactive | Potency [4]: inactive | Potency [5]: inactive | Potency [6]: inactive | Potency [7]: inactive | Potency [9]: inactive | Potency [10]: inactive | Potency [12]: inactive

CC(=O)c1ccc([N+](=O)[O-])cc1
Potency [1]: inactive | Potency [3]: inactive | Potency [4]: inactive | Potency [5]: inactive | Potency [7]: inactive | Potency [13]: inactive | Potency [9]: inactive | Potency [10]: inactive | Potency [12]: inactive

CCc1ccccc1
Potency [2]: inactive | Potency [3]: inactive | Potency [4]: inactive | Potency [5]: inactive | Potency [6]: inactive | Potency [13]: inactive | Potency [9]: inactive | Potency [10]: inactive | Potency [12]: inactive

O=C(Cn1ccnc1[N+](=O)[O-])NCCO
Potency [2]: inactive | Potency [3]: inactive | Potency [4]: inactive | Potency [5]: inactive | Potency [6]: inactive | Potency [7]: inactive | Potency [13]: inactive | Potency [8]: inactive | Potency [9]: inactive | Potency [10]: inactive | Potency [12]: inactive

O=C(CCc1ccc(O)cc1)c1c(O)cc(O)cc1O
Potency [1]: inactive | Potency [2]: inactive | Potency [3]: inactive | Potency [4]: inactive | Potency [5]: inactive | Potency [13]: inactive | Potency [9]: inactive | Potency [10]: inactive | Potency [11]: inactive | outcome [14]: inactive | outcome [15]: inactive | outcome [16]: inactive | outcome [17]: inactive | outcome [18]: inactive

CO[C@]1(NC(=O)CSC(F)F)C(=O)N2C(C(=O)O)=C(CSc3nnnn3CCO)CO[C@H]21
Potency [1]: inactive | Potency [2]: inactive | Potency [3]: inactive | Potency [4]: inactive | Potency [5]: inactive | Potency [7]: inactive | Potency [13]: inactive | Potency [8]: inactive | Potency [9]: inactive | Potency [10]: inactive | Potency [12]: inactive

O=c1cc(-c2ccccc2)oc2ccc3ccccc3c12
Potency [1]: 19.5 µM (active) | Potency [3]: inactive | Potency [4]: 54.9 µM (active) | Potency [5]: 27.3 µM (active) | Potency [6]: inactive | Potency [7]: 24.5 µM (active) | Potency [8]: inactive | Potency [9]: 19.5 µM (active) | Potency [10]: 24.3 µM (active)

CC(C)(C)C(=O)C(=O)O
Potency [1]: inactive | Potency [2]: inactive | Potency [3]: inactive | Potency [4]: inactive | Potency [5]: inactive | Potency [6]: inactive | Potency [7]: inactive | Potency [13]: inactive | Potency [8]: inactive | Potency [9]: inactive | Potency [10]: inactive | Potency [11]: inactive | Potency [12]: inactive

c1ccc(C[n+]2cccc3ccccc32)cc1
Potency [3]: inactive | Potency [4]: inactive | Potency [5]: inactive | Potency [6]: inactive | Potency [7]: inactive | Potency [13]: inactive | Potency [9]: inactive | Potency [10]: inactive | Potency [12]: inactive

CCCCCCCCN
Potency [1]: inactive | Potency [2]: inactive | Potency [3]: inactive | Potency [4]: inactive | Potency [5]: inactive | Potency [6]: inactive | Potency [7]: inactive | Potency [13]: inactive | Potency [8]: inactive | Potency [9]: inactive | Potency [10]: inactive | Potency [11]: inactive | Potency [12]: inactive

CC1CC(OC(=O)C(O)c2ccccc2)CC(C)(C)N1C (stereo not drawn)
Potency [1]: inactive | Potency [2]: inactive | Potency [3]: inactive | Potency [4]: inactive | Potency [5]: inactive | Potency [6]: inactive | Potency [7]: inactive | Potency [13]: inactive | Potency [9]: inactive | Potency [10]: inactive | Potency [12]: inactive
